# A selection: hits, their analogues and other compounds. The true share with any hit is near 2%.
# CHO-K1 Ca antag: M1 antagonist counterscreen hit in parental CHO-K1 cells; ATP-induced calcium, Fluo-8 fluorescence; AID 602250; 0.6% of 360,000 active; inhibition, % at 3 µM;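 active means inhibition above a per-plate cutoff, the plate's mean sample inhibition plus 3 SD, cut at about 24% in these data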;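 further: 0% = DMSO plus EC80 ATP and 100% = DMSO alone without ATP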
# M4 antag: antagonists of human muscarinic M4 receptor (CHRM4). inhibition, % at 3 µM. 0.73% of 360,000 active. P08173. CHO-hM4 cells, ACh EC80, Fluo-8 calcium fluorescence;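 active means inhibition above its plate's cutoff, the mean inhibition of sample wells plus 3 SD, cut at about 27% in these data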;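 further: 0% = acetylcholine EC80 with DMSO and 100% = DMSO without agonist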
# Target sequence (P08173 whole entry, looked up): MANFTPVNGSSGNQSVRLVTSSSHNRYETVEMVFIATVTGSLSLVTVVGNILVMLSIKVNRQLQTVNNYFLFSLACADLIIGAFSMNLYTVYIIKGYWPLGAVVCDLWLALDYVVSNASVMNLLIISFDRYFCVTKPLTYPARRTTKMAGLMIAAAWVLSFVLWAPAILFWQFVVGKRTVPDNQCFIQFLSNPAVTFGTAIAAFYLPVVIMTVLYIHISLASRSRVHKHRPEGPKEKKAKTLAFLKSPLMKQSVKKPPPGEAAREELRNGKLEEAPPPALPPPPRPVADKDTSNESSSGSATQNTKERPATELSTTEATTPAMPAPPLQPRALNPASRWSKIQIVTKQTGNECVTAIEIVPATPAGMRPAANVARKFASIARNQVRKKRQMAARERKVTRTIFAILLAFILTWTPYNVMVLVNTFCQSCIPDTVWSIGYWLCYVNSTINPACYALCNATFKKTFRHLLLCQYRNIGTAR
# CHRM4 PAM: positive allosteric modulators of human muscarinic M4 receptor; activation, % at 3 µM; AID 624126; P08173; 0.4% of 360,000 active; CHO-K1 hM4/Gqi5, Fluo-8 calcium fluorescence, ACh EC20; 0% = ACh EC20, 100% = maximal ACh;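 active means activation above its plate's cutoff, the mean activation of sample wells plus 3 SD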
# CHO-K1 Ca PAM: counter-screen for M1 PAMs: effect in parental CHO-K1 cells. ATP EC20, Fluo-8 calcium fluorescence; 0% at ATP EC20, 100% at ATP max. activation, % at 3 µM. 0.02% of 360,000 active;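 active means activation above the run cutoff, the mean activation of all test compounds plus 3 SD, cut at about 40% in these data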;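 further: peak over basal fluorescence ratio in a 140 s read after ATP addition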
# CHO-K1 Ca ag: nonselective activator or artifact in parental CHO-K1 cells; Fluo-8 calcium fluorescence; scaled to maximal ATP response, vehicle zero; activation, % at 3 µM; 0.48% of 360,000 active; AID 602248; in the data active means activation above about 15%;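 further: untransfected CHO-K1 host cells lacking M1 receptor as counterscreen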
# M4 ag: agonists of human muscarinic M4 receptor (CHRM4); P08173; CHO-K1 hM4/Gqi5, Fluo-8 calcium fluorescence; vehicle 0%, full acetylcholine response 100%; activation, % at 3 µM; 0.14% of 360,000 active; AID 624127;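 active means activation above the run mean over all test wells plus 3 SD, cut at about 32% in these data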;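 further: peak over basal fluorescence ratio per well then scaled between controls; 0% = DMSO wells and 100% = acetylcholine at EC100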
# Numbers without * were called inactive.
SMILES,CHO-K1 Ca antag,M4 antag,CHRM4 PAM,CHO-K1 Ca PAM,CHO-K1 Ca ag,M4 ag
Cc1nnc(SCC(=O)N2N=C(c3ccc(Cl)cc3)CC2c2ccco2)[nH]c1=O (centres undefined),-15,-12,23*,13,0,4
COc1ccc(CCNC(=O)Cn2c(=O)n(-c3ccc(C)c(F)c3)c(=O)c3sccc32)cc1OC,0,3,32*,-9,0,-2
COC(=O)[C@H](C)N(Cc1ccc(Cl)c(Cl)c1)S(=O)(=O)CCN1CCN(c2ccccc2)CC1,-3,2,1,18,0,1
CCc1ccc2oc(=O)cc(CN3CCN(Cc4ccccc4)CC3)c2c1,3,65*,-18,-1,0,3
Cc1cccc(NC(=S)N2CCN(c3ccccc3F)CC2)c1C,8,3,-18,-18,0,-2
Cc1ccc(-c2nc3sc(C(N)=O)c(N)c3c3c2CCCC3)cc1,-6,99*,-18,5,1,-2
CC(O)CNc1nc(Cl)c(C#N)s1 (centres undefined),1,-1,4,12,0,1
Cc1ccc(C(=O)Nc2c(C)cc(C)c3cccnc23)cc1,-6,-10,14*,7,1,2
CCOc1ccc(C(=O)Nc2cc(-c3nc4ccccc4[nH]3)ccc2C)cc1[N+](=O)[O-],-15,-1,7,16,2,6
CC(O)(c1cccnc1)c1nc(-c2cccc(C#N)c2)cs1 (centres undefined),-9,-17,19*,15,3,5
CN1CCCN(C(c2ccccc2)c2ccc(Cl)cc2)CC1 (centres undefined),15,83*,-19,-8,3,9
CC1CN(C(=O)COC(=O)c2ccc(Cl)c(S(=O)(=O)N3CCCCC3)c2)CC(C)O1 (centres undefined),7,-4,-6,13,20*,2
CC1=C(C(=O)N2CCOCC2)C(c2ccc(Cl)cc2)NC(=S)N1 (centres undefined),7,-8,8,14,20*,1
COc1cc(CC(=O)OCC(=O)Nc2sccc2C(N)=O)cc(OC)c1OC,8,9,-16,-6,16*,24
CC(C)[C@H](NC(=O)c1ccc(C(C)(C)C)cc1)C(=O)N1CCN(Cc2ccc3c(c2)OCO3)CC1,-13,-2,-1,6,0,1
Cc1sc2ncnc(N3CCC(C(=O)Nc4cc(S(C)(=O)=O)ccc4Cl)CC3)c2c1C,-2,7,-12,4,14,20
Cc1ccnc(NS(=O)(=O)c2ccc(NC(=O)c3ccc(N4C(=O)CCC4=O)cc3)cc2)n1,8,4,6,10,-1,0
O=S(=O)(c1ccccc1)N1N=C(c2cccs2)CC1c1ccc(Br)cc1 (centres undefined),1,-8,21*,14,0,0
COc1ccc(NS(=O)(=O)c2ccc(-c3cnc(C4CC4)o3)cc2)cc1OC,23,15,-6,-19,16*,18
N#Cc1ccc(/C=C/C(=O)c2ccc3c(c2)OCO3)cc1,-21,-19,17*,14,0,1
CC(C)C[C@H]1CNC(=S)N1CC1CCN(CCCCc2ccccc2)CC1,-1,42*,-16,-7,0,1
O=C(CC[C@H]1O[C@@H](n2ccc(=O)[nH]c2=O)[C@H](O)[C@@H]1O)NCc1cccc2ccccc12,-18,-8,21*,15,0,1
C=C1CC[C@@]23CC[C@]4(C)[C@@](OC2=O)([C@@H]3C1)[C@H]1O[C@H]1C1[C@@]2(C)CC[C@H](O)C(C)(C)C2CC[C@]14C (some centres undefined),-3,2,1,4,0,0
Cc1ccc(N2C(=O)c3cccc4c(N)ccc(c34)C2=O)c2cccnc12,14,-2,6,-9,23*,16
O=C(Nc1nc2ccccc2n1CCN1CCOCC1)c1ccc(COc2ccccc2Br)o1,-4,43*,-8,22,4,8
C#CC[N+](C)(C)CCCCCCCCCC,0,6,-11,20,0,0
CCN(CC)S(=O)(=O)c1ccc(S(=O)(=O)N2CCCC(C(=O)NC3CC3)C2)cc1 (centres undefined),-12,-3,0,1,2,1
COc1ccc(C(=O)/C=C2/C(=O)Nc3ccccc32)cc1,-3,4,-10,6,2,8
